From ChEMBL document CHEMBL2218924, “A broad activity screen in support of a chemogenomic map for kinase signalling research and drug discovery” (Biochem J, 2013)

molecular target: T1, Serine/threonine-protein kinase Nek11 (Homo sapiens) (UniProt Q8NG66); conditions: at 10 µM
T1 sequence (whole entry): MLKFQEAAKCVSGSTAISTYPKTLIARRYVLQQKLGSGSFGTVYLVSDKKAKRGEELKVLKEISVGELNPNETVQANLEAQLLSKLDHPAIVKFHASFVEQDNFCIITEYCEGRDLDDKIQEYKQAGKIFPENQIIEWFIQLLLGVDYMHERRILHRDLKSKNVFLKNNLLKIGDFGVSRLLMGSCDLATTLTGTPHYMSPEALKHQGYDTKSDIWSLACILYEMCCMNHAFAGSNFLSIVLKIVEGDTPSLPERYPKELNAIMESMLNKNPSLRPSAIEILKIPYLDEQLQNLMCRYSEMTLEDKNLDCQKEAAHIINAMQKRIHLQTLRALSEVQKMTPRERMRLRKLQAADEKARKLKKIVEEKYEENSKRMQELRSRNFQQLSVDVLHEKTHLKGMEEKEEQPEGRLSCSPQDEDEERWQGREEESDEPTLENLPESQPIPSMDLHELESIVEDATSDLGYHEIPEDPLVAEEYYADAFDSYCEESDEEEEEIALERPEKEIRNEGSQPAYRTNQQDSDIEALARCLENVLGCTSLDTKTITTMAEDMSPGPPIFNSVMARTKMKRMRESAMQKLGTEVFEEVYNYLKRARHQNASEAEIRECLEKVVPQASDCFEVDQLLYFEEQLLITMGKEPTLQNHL

Row | SMILES | residual activity [%]
1 | CO[C@H]1C[C@@H]2CC[C@@H](C)[C@@](O)(O2)C(=O)C(=O)N2CCCC[C@H]2C(=O)O[C@H]([C@H](C)C[C@@H]2CC[C@@H](O)[C@H](OC)C2)CC(=O)[C@H](C)/C=C(\C)[C@@H](O)[C@@H](OC)C(=O)[C@H](C)C[C@H](C)/C=C/C=C/C=C/1C | 112
2 | Nc1nc(Nc2ccc(S(N)(=O)=O)cc2)nn1C(=S)Nc1c(F)cccc1F | 30
3 | O=C1NC(=O)/C(=C\c2ccc3nccnc3c2)S1 | 35
4 | COc1ccc(CNc2nc(N(CCO)CCO)nc3c2ncn3C(C)C)cc1 | 64
5 | COc1ccc(C(=O)Nc2sc3c(c2C(N)=O)CCCC3)cc1OC | 96
6 | O=C(Nc1cccc(Nc2cc(Nc3cccc(C(F)(F)F)c3)ncn2)c1)C1CC1 | 103
7 | Oc1ccc(Nc2nc(-c3ccc(Cl)cc3)cs2)cc1 | 40
8 | COc1ccc(OC)c2c(=S)c3ccccc3[nH]c12 | 54
9 | O=C1Nc2cc(Br)ccc2/C1=C1/Nc2ccccc2/C1=N\O | 45
10 | Nc1cccc(-c2cc3c(Oc4cccc(O)c4)ncnc3[nH]2)c1 | 25
11 | Oc1n[nH]c2nnc(-c3c(-c4ccccc4)nn4ccccc34)cc12 | 74
12 | COc1cccc(-c2cc(=O)c3ccccc3o2)c1N | 78
13 | Cc1nc2cc3nc(-c4cccs4)cnc3cc2n1C | 102
14 | O=Nc1c(-c2c(O)[nH]c3ccccc23)[nH]c2ccccc12 | 18
15 | O=C1c2ccccc2-[n+]2ccc3c([nH]c4ccccc43)c21 | 44
16 | CNc1cc2c(Nc3cccc(Br)c3)ncnc2cn1 | 103
17 | O=c1cc(-c2cccc3c2Sc2ccccc2S3)oc(N2CCOCC2)c1 | 64
18 | C[C@@H](N)[C@H]1CC[C@H](C(=O)Nc2ccncc2)CC1 | 96

Row | SMILES | residual activity [%]
19 | Cc1nc(-c2ccccc2)c(-c2ccncc2)o1 | 85
20 | CCC(=O)Nc1ccc2ncnc(Nc3cccc(Br)c3)c2c1 | 92
21 | Cn1cnc2cc3c(Nc4cccc(Br)c4)ncnc3cc21 | 106
22 | CC(C)n1cnc2/c(=N/c3cccc(Cl)c3)nc(NCCO)[nH]c21 | 58
23 | Oc1c2ccccc2c2c3c(cccc13)N=N2 | 47
24 | COc1cc2ncnc(Nc3ccc(O)c(Br)c3)c2cc1OC | 64
25 | N#C/C(=C(\N)Sc1ccc(N)cc1)c1ccccc1C(F)(F)F | 68
26 | CCOc1cc2ncnc(Nc3cccc(Br)c3)c2cc1OCC | 89
27 | O=C1NC(=O)c2c1c1c3ccccc3[nH]c1c1[nH]c3cc(Br)ccc3c21 | 73
28 | CC#CC(=O)Nc1cc2c(Nc3ccc(F)c(Cl)c3)ncnc2cn1 | 99
29 | NC(=O)c1ccc2[nH]c(-c3ccc(Oc4ccc(Cl)cc4)cc3)nc2c1 | 33
30 | O=C(Nc1cccc(Nc2nccc(Nc3cccc(C(F)(F)F)c3)n2)c1)C1CC1 | 80
31 | O=c1c2ccccc2[nH]c(=S)n1CCN1CCC(=C(c2ccc(F)cc2)c2ccc(F)cc2)CC1 | 98
32 | Ic1cccc(CSc2nnc(-c3ccncc3)o2)c1 | 102
33 | O=C1NC(=O)/C(=C/c2ccc3c(c2)OC(F)(F)O3)S1 | 82
34 | Cc1ccc(NC2=CC(=O)c3sc(C)nc3C2=O)cc1 | 75
35 | CC(=O)O/N=C1\C(=C2\C(=O)Nc3cc(Br)ccc32)Nc2ccccc21 | 67
